# Measured values published in paper PMC11062922 (Nature Chemical Biology, 2023).
# Like-named read-outs stand apart in the source and are kept apart here.
# Columns and labels:
# Parameters in all cases: species or system human, MV4-11 + K-562 + COLO205 + SK-N-BE2 + OVCAR-8
# ACVR1B = settings: read-out: apparent Kd; compound concentrations:100 nM and 1000 nM (sheet 'Samples'); n = 1
# DJA1 = system: T1, DJA1; settings: read-out: apparent Kd; compound concentrations:100 nM and 1000 nM (sheet 'Samples'); n = 1
# T1 construct: gene DNAJA1
# FYN = settings: read-out: apparent Kd; compound concentrations:100 nM and 1000 nM (sheet 'Samples'); n = 1
# PIK3CA = settings: read-out: apparent Kd; compound concentrations:100 nM and 1000 nM (sheet 'Samples'); n = 1
# PIK3CD = settings: read-out: apparent Kd, n = 1
# STK16 = settings: read-out: apparent Kd; compound concentrations:100 nM and 1000 nM (sheet 'Samples'); n = 1
# ACVR2B = settings: read-out: apparent Kd, compound concentrations: 100 nM and 1000 nM (sheet 'Samples'), n = 1
# BCR = settings: read-out: apparent Kd; compound concentrations: 100 nM and 1000 nM (sheet 'Samples'), CATDS: 0.13309110379765501; n = 1
# EPHA1 = settings: read-out: apparent Kd; compound concentrations: 100 nM and 1000 nM (sheet 'Samples'), CATDS: 0.10065713248800801; n = 1
# GAK = settings: read-out: apparent Kd, n = 1
# PTK6 = settings: read-out: apparent Kd; compound concentrations: 100 nM and 1000 nM (sheet 'Samples'), CATDS: 9.8392012299874307E-2; n = 1
# RET = settings: read-out: apparent Kd; compound concentrations: 100 nM and 1000 nM (sheet 'Samples'), CATDS: 0.106923709019676; n = 1
# RIPK2 = settings: read-out: apparent Kd, n = 1
# RIPK3 = settings: read-out: apparent Kd; compound concentrations: 100 nM and 1000 nM (sheet 'Samples'), CATDS: 7.5580251546270003E-2; n = 1
# SIK2 = settings: read-out: apparent Kd; compound concentrations: 100 nM and 1000 nM (sheet 'Samples'), CATDS: 0.152739498183388; n = 1
# ADCK1 = settings: read-out: apparent Kd; compound concentrations: 100 nM and 1000 nM (sheet 'Samples'), CATDS: 4.1233669692049897E-2; n = 1
# AKT1 = settings: read-out: apparent Kd; compound concentrations: 100 nM and 1000 nM (sheet 'Samples'), CATDS: 4.32167355318668E-2; n = 1
# AKT2 = settings: read-out: apparent Kd; compound concentrations: 100 nM and 1000 nM (sheet 'Samples'), CATDS: 4.9283792774051899E-2; n = 1
# BTK = settings: read-out: apparent Kd; compound concentrations: 100 nM and 1000 nM (sheet 'Samples'), CATDS: 5.4009737115297697E-2; n = 1
# CDC42BPG = settings: read-out: apparent Kd; compound concentrations: 100 nM and 1000 nM (sheet 'Samples'), CATDS: 4.9090451053861402E-2; n = 1
# CSNK1A1 = settings: read-out: apparent Kd; compound concentrations: 100 nM and 1000 nM (sheet 'Samples'), CATDS: 4.23666657347909E-2; n = 1
# CSNK1E = settings: read-out: apparent Kd; compound concentrations: 100 nM and 1000 nM (sheet 'Samples'), CATDS: 3.8720748933532501E-2; n = 1
# CSNK1G3 = settings: read-out: apparent Kd; compound concentrations: 100 nM and 1000 nM (sheet 'Samples'), CATDS: 4.2624276708998099E-2; n = 1
# IARS = settings: read-out: apparent Kd; compound concentrations: 100 nM and 1000 nM (sheet 'Samples'), CATDS: 4.0140361212157798E-2; n = 1
# MAPK14 = settings: read-out: apparent Kd; compound concentrations: 100 nM and 1000 nM (sheet 'Samples'), CATDS: 5.21130062125853E-2; n = 1
# OPA1 = settings: read-out: apparent Kd; compound concentrations: 100 nM and 1000 nM (sheet 'Samples'), CATDS: 4.7870015182345502E-2; n = 1
# PIM1 = settings: read-out: apparent Kd; compound concentrations: 100 nM and 1000 nM (sheet 'Samples'), CATDS: 5.1032643222322503E-2; n = 1
# PIM2 = settings: read-out: apparent Kd; compound concentrations: 100 nM and 1000 nM (sheet 'Samples'), CATDS: 0.19635235530270301; n = 1
# RAB14 = settings: read-out: apparent Kd; compound concentrations: 100 nM and 1000 nM (sheet 'Samples'), CATDS: 4.5308660485802198E-2; n = 1
# RPS6KA3 = settings: read-out: apparent Kd; compound concentrations: 100 nM and 1000 nM (sheet 'Samples'), CATDS: 4.2284934101133903E-2; n = 1
# RPS6KA6 = settings: read-out: apparent Kd; compound concentrations: 100 nM and 1000 nM (sheet 'Samples'), CATDS: 6.3682849838720093E-2; n = 1
# SRC = settings: read-out: apparent Kd; compound concentrations: 100 nM and 1000 nM (sheet 'Samples'), CATDS: 4.8588200967613397E-2; n = 1
# STK3 = settings: read-out: apparent Kd; compound concentrations: 100 nM and 1000 nM (sheet 'Samples'), CATDS: 4.1174689810954603E-2; n = 1
# TAOK1 = settings: read-out: apparent Kd; compound concentrations: 100 nM and 1000 nM (sheet 'Samples'), CATDS: 5.56620194527895E-2; n = 1
# NQO2 = settings: read-out: apparent Kd; compound concentrations:100 nM and 1000 nM (sheet 'Samples'); n = 1
# PRKD2 = settings: read-out: apparent Kd; compound concentrations:100 nM and 1000 nM (sheet 'Samples'); n = 1
# TGFBR1 = settings: read-out: apparent Kd; compound concentrations:100 nM and 1000 nM (sheet 'Samples'); n = 1
# TGFBR2 = settings: read-out: apparent Kd; compound concentrations:100 nM and 1000 nM (sheet 'Samples'); n = 1
# TNIK = settings: read-out: apparent Kd; compound concentrations:100 nM and 1000 nM (sheet 'Samples'); n = 1
# [1] = compound concentrations:100 nM and 1000 nM (sheet 'Samples')
structure (smiles),measurement,setting,value
Clc1cccc(-c2nc(Nc3ccncc3)c3ccccc3n2)c1 [GW873004X],potency estimated from few doses,ACVR1B,0.843 µM
same,potency estimated from few doses,DJA1,2.18 µM
same,potency estimated from few doses,FYN,0.937 µM
same,potency estimated from few doses,PIK3CA,0.222 µM
same,potency estimated from few doses,PIK3CD; [1],0.106 µM
same,potency estimated from few doses,STK16,1.4 µM
Fc1cc(Cl)ccc1Nc1ccnc2cc(-c3ccc(CN4CCCCC4)o3)ccc12 [GW560116X],potency estimated from few doses,ACVR2B; CATDS: 8.5008478980750105E-2,1.08 µM
same,potency estimated from few doses,BCR,0.359 µM
same,potency estimated from few doses,EPHA1,0.67 µM
same,potency estimated from few doses,"GAK; compound concentrations: 100 nM and 1000 nM (sheet 'Samples'), CATDS: 0.10209993083840201",0.646 µM
same,potency estimated from few doses,PTK6,0.71 µM
same,potency estimated from few doses,RET,0.577 µM
same,potency estimated from few doses,"RIPK2; compound concentrations: 100 nM and 1000 nM (sheet 'Samples'), CATDS: 0.37039480382744999",0.0693 µM
same,potency estimated from few doses,RIPK3,1.65 µM
same,potency estimated from few doses,SIK2,0.276 µM
COc1cccc(C2=C(c3cn(C)c4ccc(Cl)cc34)C(=O)NC2=O)c1 [RO3300230-000],potency estimated from few doses,ADCK1,1.86 µM
same,potency estimated from few doses,AKT1,1.65 µM
same,potency estimated from few doses,AKT2,1.21 µM
same,potency estimated from few doses,BTK,0.993 µM
same,potency estimated from few doses,CDC42BPG,1.22 µM
same,potency estimated from few doses,CSNK1A1,1.73 µM
same,potency estimated from few doses,CSNK1E,2.23 µM
same,potency estimated from few doses,CSNK1G3,1.71 µM
same,potency estimated from few doses,IARS,2.01 µM
same,potency estimated from few doses,MAPK14,1.07 µM
same,potency estimated from few doses,OPA1,1.29 µM
same,potency estimated from few doses,"PIK3CD; compound concentrations: 100 nM and 1000 nM (sheet 'Samples'), CATDS: 0.15137185396719799",0.189 µM
same,potency estimated from few doses,PIM1,1.12 µM
same,potency estimated from few doses,PIM2,0.133 µM
same,potency estimated from few doses,RAB14,1.46 µM
same,potency estimated from few doses,RPS6KA3,1.74 µM
same,potency estimated from few doses,RPS6KA6,0.723 µM
same,potency estimated from few doses,SRC,1.25 µM
same,potency estimated from few doses,STK3,1.87 µM
same,potency estimated from few doses,TAOK1,0.935 µM
c1ccc(-c2n[nH]cc2-c2ccnc(-c3ccc(OCCn4ccnc4)cc3)c2)nc1 [GW711782X],potency estimated from few doses,ACVR1B,0.245 µM
same,potency estimated from few doses,GAK; [1],1.35 µM
same,potency estimated from few doses,NQO2,0.0711 µM
same,potency estimated from few doses,PRKD2,2.16 µM
same,potency estimated from few doses,RIPK2; [1],0.801 µM
same,potency estimated from few doses,TGFBR1,0.082 µM
same,potency estimated from few doses,TGFBR2,0.719 µM
same,potency estimated from few doses,TNIK,0.873 µM
Cc1ccc(Nc2ccnc(Nc3ccc(C)c(F)c3)n2)cc1O.Cl [GW582868A],potency estimated from few doses,ACVR2B; CATDS: 1,0.664 µM
